# Screening results from PubChem BioAssay.
# Rows were chosen to be rich in hits. Some 12% of all compounds tested hit in one or more screens of this group.
# PI5P4K alpha inh = inhibitors of human PI5P4K alpha. max response, %. 1.2% of 330,000 active. P48426. PI5P4Kalpha enzyme, ADP-Glo luminescence, 60 min; active compounds read low; active = max response of -50% or lower; inconclusive = between -30% and -50%; inactive = -30% or higher; also: value at the top dose of about 77 µM; % is scaled to controls: 0 for no effect and ±100 for the full control effect
#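 ADP-Glo luminescence end-point after a 60 min room-temperature kinase reaction. PI5P4Kalpha and substrate in HEPES pH 7.4 buffer with EGTA, 0.1% CHAPS and 5% DMSO; ATP at 5 microM final.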
# G9a inh = G9a (human) methyltransferase inhibition | Q96KQ7 | G9a H3K9 monomethylation, AlphaScreen, 2 h | Potency, µM (top dose mostly 102 µM), inactives show at the highest dose activity, negative = inhibition, actives largely listed as inhibitors | 8.8% of 350,000 active; also: potency is read from the fitted curve at half-maximal effect; % is scaled to controls: 0 for no effect and ±100 for the full control effect; nearly all actives have a fitted effect of over 75% in size
# Target sequence (Q96KQ7 913-1193 limits assumed): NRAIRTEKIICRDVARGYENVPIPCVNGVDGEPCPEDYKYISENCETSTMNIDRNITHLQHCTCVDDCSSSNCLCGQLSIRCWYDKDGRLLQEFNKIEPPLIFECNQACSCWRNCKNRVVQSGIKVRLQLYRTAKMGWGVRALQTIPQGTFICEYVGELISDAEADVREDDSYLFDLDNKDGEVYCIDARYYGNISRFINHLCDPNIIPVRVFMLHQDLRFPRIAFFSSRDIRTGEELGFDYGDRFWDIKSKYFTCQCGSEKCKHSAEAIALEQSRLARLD
#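 Compounds were preincubated with 20 nM G9a for 15 min, after which biotinylated H3K9 peptide (500 nM) and SAM (20 uM) started a 2 h room-temperature reaction. Monomethylated product was quantified by antibody-based AlphaScreen chemiluminescence.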
# JMJD2A Tudor = JMJD2A Tudor domain (human) inhibition | AlphaScreen JMJD2A-Tudor / H3K4me3 peptide binding | Potency, µM (highest dose often 114 µM), inactives show at the highest dose activity change, negative = inhibition, hits mostly inhibitors | 4.4% of 390,000 active; also: potency is read from the fitted curve at half-maximal effect; % is scaled to controls: 0 for no effect and ±100 for the full control effect; nearly all actives have a fitted effect of over 50% in size
# HP1b binding inh = inhibitors of HP1-beta chromodomain binding to methylated histone tails; P83916; AlphaScreen HP1-beta / biotin-H3K9me3 peptide binding; Potency, µM (doses to about 114 µM), for the others: at the highest dose activity change, negative = inhibition, hits mostly inhibitors; 0.56% of 390,000 active; also: potency is read from the fitted curve at half-maximal effect; nearly all actives have a fitted effect of over 70% in size
# Target sequence (P83916 whole entry, looked up): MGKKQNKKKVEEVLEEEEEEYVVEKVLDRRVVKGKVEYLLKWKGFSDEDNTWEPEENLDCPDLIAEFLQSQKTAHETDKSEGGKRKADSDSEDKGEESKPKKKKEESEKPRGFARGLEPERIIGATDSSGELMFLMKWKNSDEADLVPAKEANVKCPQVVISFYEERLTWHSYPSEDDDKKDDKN
#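 HP1-beta protein (50 nM final) preincubated 30 min at room temperature with biotinylated H3(1-18)K9me3 peptide (50 nM) in PBS pH 7.4, 0.01% Tween-20, then compound added for 30 min. AlphaScreen streptavidin donor/nickel chelate acceptor beads (10 ug/mL final), 30 min dark, luminescence read.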
# PLK1 PBD inh = inhibitors of human PLK1 polo-box domain binding; P53350; Plk1 PBD binding of FITC phosphopeptide, fluorescence polarization; Potency, µM, without a hit: max response, negative = inhibition, actives largely listed as inhibitors; 2.8% of 360,000 active; also: potency is read from the fitted curve at half-maximal effect; series mostly up to about 57 µM; % is scaled to controls: 0 for no effect and ±100 for the full control effect; nearly all actives have a fitted effect of over 65% in size
# BAZ2B block = blocks human BAZ2B; AlphaScreen BAZ2B-H3K14Ac peptide displacement; AID 504333; Potency, µM (series often up to 114 µM), inactives show top-dose activity change, negative = inhibition, usual class: inhibitors; 4.4% of 360,000 active; Q9UIF8; also: potency is read from the fitted curve at half-maximal effect; % is scaled to controls: 0 for no effect and ±100 for the full control effect; nearly all actives have a fitted effect of over 60% in size
#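 Complex of BAZ2B and biotin-H3K14Ac (50 nM apiece) forms over 30 min at RT, then faces library compounds up to 110 uM for another 30 min; AlphaScreen beads added, 20 min dark incubation, luminescence read.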
# * marks the source's active call; other numbers are inactive results; ? = inconclusive; . = no result shown; [ ] = dose if it differs, or a comment. Unless noted, calls follow the shape of the dose curve; as a rule, active = well fitted curve in the direction sought with a large enough effect; inconclusive = small, poorly fitted or top-dose-only effect, or another doubt; inactive = no such curve, though single readings can be large; an effect the other way counts as inactive or inconclusive.
SMILES,PI5P4K alpha inh,G9a inh,JMJD2A Tudor,HP1b binding inh,PLK1 PBD inh,BAZ2B block
Cc1ccnc(NC(=O)C(C)N2C(=O)c3ccccc3S2(=O)=O)c1 (stereo unspecified),-2.2,?,-12.3%,44.7%,-9.2%,-32.4%
CC1(C)CC(=O)C2=C(C1)c1c(ccc3ccccc13)NC2c1cc([N+](=O)[O-])cc([N+](=O)[O-])c1O (stereo unspecified),-58.6*,?,56.2µM*,?,3.36µM*,50.1µM*
CC(C)(O)c1cc(=O)sc2nc3ccccc3n12,.,-7.2%[59 µM],-3.8%,35.1%,-0.3%,-3.6%
Oc1ccc(Cl)cc1CNc1ccccn1,4.9,15.8%,-15.1%,30.4%,-4.6%,6.4%
O=C(Nc1cccc(-c2nc3ccccc3c(=O)o2)c1)c1ccccc1,-20.9,-28.2%[59 µM],25.1µM*,?,21.2µM*,-32.4%
CCC1CN(C(=O)Nc2cccc3c2CCCC3)c2cc(Cl)ccc2O1 (stereo unspecified),.,7.0%[59 µM],35.9%,66.7%,.,42.9%
Nc1ccc(-c2ccc3ccccc3n2)cc1,.,18.9µM*,.,.,.,.
Cc1onc(-c2c(F)cccc2Cl)c1C(=O)Nc1cc(S(=O)(=O)N2CCCCC2)ccc1O,-0.3,.,-34.6%,-13.1%,5.6%,.
Cc1ccc(NC(=O)CN(C)C2CCCCC2)cc1Cl,-2.8,.,10µM*,?,-11.9%,?
CCc1ccc(C2CC(c3ccc(C)cc3)n3nc(N)nc3N2)cc1 (stereo unspecified),0.1,.,?,-16.2%,23.8µM*,.
Cc1ccc(CNC(=O)c2cccnc2)cc1,1.0,.,-14.3%,34.0%,-1.8%,.
COc1ccc(Cl)cc1NC(=O)COC(=O)CCNS(=O)(=O)c1cccs1,-11.0,-7.9%[0.501 µM],0.0%,29.5%,-0.6%,-1.4%
Cc1cc(C)n(CC(C)NC(=O)c2cc(COc3ccc(F)c(F)c3)on2)n1 (stereo unspecified),-0.9,4.2%[12.7 µM],-14.0%,23.3%,-4.4%,-2.3%
CCC(C)[C@H](NC(=O)NCCCOC(C)C)C(=O)OC (stereo partly specified),-2.1,16.7%,-4.7%,48.8%,-7.6%,-11.3%
O=C(CN1C(=O)/C(=C/c2ccccc2)SC1=S)Nc1ncc(Cc2ccccc2)s1,-6.3,50.1µM*,-26.0%,-20.0%,-7.8%,-33.8%
COc1ccccc1N1CCN(C(=O)NC23CC4CC(CC(C4)C2)C3)CC1,7.3,79.4µM*,-13.8%,24.5%,-9.3%,-15.5%
CCC(C)Sc1ccc([C@H]2N[C@@](C)(C(=O)OC)[C@H]3C(=O)N(CC)C(=O)[C@@H]23)cc1OC (stereo partly specified),4.1,.,-12.9%,34.1%,-8.6%,.
O=C(C[n+]1ccccc1)N/N=C/c1c(F)cccc1Cl,-4.0,-3.8%,-11.0%,27.6%,-4.8%,56.2µM*
CCc1ccc(S(=O)(=O)c2nnn3c2nc(N(CC)Cc2ccccc2)c2cc(Cl)ccc23)cc1,.,7.5%[59 µM],3.3%,40.6%,.,12.4%
CC(C)CCNC(=O)[C@H](CC(C)C)NC(=O)[C@H]1O[C@@H]1C(=O)O,.,35.5µM*,.,.,.,1.5%
Cc1cc(N/N=C/c2ccc(O)cc2O)c2ccccc2n1,7.4,-1.8%,-7.8%,82.6%,1.6%,-25.7%
Cc1ccc(S(=O)(=O)NC(=O)C2(C)CCN2C(=O)c2ccccc2)nc1 (stereo unspecified),5.8,.,.,.,-9.7%,.
Clc1ccc(-c2nnc3sc(-c4ccco4)nn23)c(Cl)c1,.,-27.3%[12.7 µM],.,.,.,2.7%
O=C(O)c1csc(-c2cccc(Cl)c2)n1,-10.4,39.8µM*,-2.9%[11.4 µM],11.3%,26.7µM*,-25.9%
O=C1OCc2nc3cc4c(cc3c(-c3ccc(F)cc3)c21)OCO4,-6.7,25.6%,-17.8%,4.6%,23.8µM*,-1.8%
SMILES,PI5P4K alpha inh,G9a inh,JMJD2A Tudor,HP1b binding inh,PLK1 PBD inh,BAZ2B block
COc1ccc([C@H]2C(C#N)=C([S-])N[C@](C)(O)[C@@H]2[n+]2ccccc2)cc1,?,14.1µM*,56.2µM*,-2.9%,?,-25.1%
CCN(CC)c1ccc(N2C(=O)CSC2=S)cc1,7.6,4.5%,50.1µM*,?,-10.8%,-3.8%
CCn1c(SCC(=O)N2CCN(c3ccccc3)CC2)nnc1-c1c[nH]c2ccccc12,-5.6,-3.1%[59 µM],-25.4%,19.1%,-2.2%,-26.9%
CNC(=O)C1CCC(Cn2c(=O)c3sccc3n(CC(=O)Nc3ccccc3)c2=O)CC1 (stereo unspecified),.,-0.5%[59 µM],-11.0%,15.7%,.,-0.1%
COc1ccc(NC(=O)c2ncoc2-c2ccco2)cc1Cl,.,51.6%[59 µM],-12.9%,24.2%,.,1.2%
CC(C)(C)c1cc(/C=N/NC(=O)C[n+]2ccccc2)cc(C(C)(C)C)c1O,3.2,-50.7%,56.2µM*,48.4%,2.6%,50.1µM*
NC1=NC(=O)/C(=C/c2ccccc2OS(=O)(=O)c2ccc3ccccc3c2)S1,-18.9,-4.4%[59 µM],-23.8%,10.9%,-7.8%,4.6%
CN1CCN(c2ccc(CNC(=O)c3ccc(-c4ccc(F)c(F)c4)c4ccoc34)cc2)CC1,-4.1,.,.,.,-3.4%,.
NC(C(=O)O)[C@H](O)C(=O)O (stereo partly specified),.,5.8%[59 µM],.,.,.,.
O=C(CN1C(=O)C2C3C=CC(C3)C2C1=O)Nc1nc2ccccc2[nH]1 (stereo unspecified),-9.0,79.4µM*,11.2µM*,6.4%,-6.6%,-35.2%
Cc1c(N=NC2=C(O)CC(C)(C)CC2=O)c(=O)n(-c2ccccc2)n1C,-11.9,-12.4%[12.7 µM],50.1µM*,?,-14.6%,35.5µM*
O=C(CNS(=O)(=O)c1ccccc1)NCC(=O)OCc1ccc(Br)cc1,-29.3,2.1%,?,-3.4%,11.9µM*,3.7%
Cc1ccc(NC(=O)C2CCN(S(=O)(=O)c3ccc4[nH]c5c(c4c3)CCCCC5)CC2)cc1,.,-36.5%[59 µM],-22.1%,27.3%,.,-13.9%
CC(NNC(=O)c1ccccc1)c1ccccc1 (stereo unspecified),.,3.7%[12.7 µM],.,.,.,.
Cn1c(CC(=O)NNC(=O)c2ccccc2[N+](=O)[O-])nc2ccccc21,1.9,-3.1%[12.7 µM],-17.4%,23.4%,-3.0%,4.6%
Cc1sc2ncnc(N/N=C/c3ccccc3O)c2c1C,2.2,64.8%[59 µM],?,-6.0%,-0.2%,35.5µM*
O=C(Nc1ccccc1)c1ccc(Nc2c([N+](=O)[O-])cc([N+](=O)[O-])c3ccccc23)cc1,8.4,18.7%[59 µM],-17.0%,19.8%,-2.5%,?
Cc1ccc(-n2c(N)c(-c3nc4ccccc4n3C)sc2=S)cc1,.,3.55µM*,?,?,5.32µM*,?
CC(=O)c1ccc(OCC(O)CN(C)Cc2cccs2)cc1 (stereo unspecified),-0.2,3.55µM*,7.94µM*,?,-9.0%,50.1µM*
CC(C)(C)C(=O)[C@@H]1[C@@H]2C(=O)N(c3ccc4c(c3)OCCO4)C(=O)[C@@H]2C2c3ccccc3C=CN21 (stereo partly specified),-5.4,8.91µM*,?,?,10.6µM*,?
COc1cc(C2Oc3ccccc3C=C2[N+](=O)[O-])cc(OC)c1OC (stereo unspecified),-1.9,.,56.2µM*,-20.0%,4.23µM*,35.5µM*
CC(C)OC(=O)c1ccc(NC(=O)c2cccc(-n3cnnn3)c2)cc1,9.9,-32.2%[2.33 µM],-10.1%,37.0%,4.1%,2.5%
